Experimental findings from PubChem BioAssay (EPA / NIEHS) are described below.

The target in experiment [1] is Glucocorticoid receptor (Homo sapiens) (UniProt P04150). In words: ATG_GR_TRANS: Attagene TRANS-FACTORIAL HepG2 Assay for human Glucocorticoid Receptor (GR) (AID 2282978).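 Also: activators score as hits since higher reporter transcript over DMSO is fitted.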 As to conditions: HepG2 Attagene TRANS GR reporter, mRNA transcription. The gist of the method: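 Transient MRTU transfection of HepG2 (GAL4-UAS reporters, exogenous NR-GAL4 chimeras), 24 h dosing. Readout: reporter transcript via RT-PCR + capillary electrophoresis fluorescence. Positive direction vs DMSO baseline.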

Experiment [2] has as its target Bile acid receptor (Homo sapiens) (UniProt Q96RI1). Description: ATG_FXR_TRANS: Attagene TRANS-FACTORIAL HepG2 Assay for Farnesoid X Receptor (FXR) (AID 2282979).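 Also: hits raise reporter mRNA above DMSO so AC50 marks FXR activation.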 As to conditions: HepG2 Attagene TRANS FXR-GAL4 reporter transcription. The procedure, abridged: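 After 24 h chemical treatment of transfected HepG2 cells, GAL4-UAS reporter transcripts driven by an exogenous FXR-GAL4 fusion were measured by RT-PCR and capillary electrophoresis. Increases over DMSO were fitted.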

In experiment [3] the target is Oxysterols receptor LXR-alpha (Homo sapiens) (UniProt Q13133). Description: ATG_LXRa_TRANS: Attagene TRANS-FACTORIAL HepG2 Assay for human Liver X Receptor alpha (LXRa) (AID 2282980). As to conditions: HepG2 Attagene TRANS reporter, LXRa transactivation. The gist of the method: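 In this multiplexed TRANS system, compounds act on HepG2 cells carrying GAL4-UAS reporter units and a receptor-GAL4 fusion for 24 h. Induced reporter RNA is amplified, fluorescently labelled and sized by capillary electrophoresis, with DMSO as baseline.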

A short description of experiment [4]: ATG_M_06_TRANS: Attagene TRANS-FACTORIAL HepG2 Assay for M06 Transcription Factor (Internal Marker) (AID 2282983). Particulars: HepG2 Attagene TRANS M06 internal marker reporter. The gist of the method: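 Multi-reporter-transfected HepG2, 24 h treatment; reporter transcripts quantified via RT-PCR, primer-extension labelling and CE. DMSO-normalized gain-of-signal fit.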

The nature of experiment [5]: ATG_M_32_TRANS: Attagene TRANS-FACTORIAL HepG2 Assay for M32 Transcription Factor (Internal Marker) (AID 2282984).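 Also: transcript level of a background control reporter unit measured by RT-PCR and capillary electrophoresis.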 As to conditions: HepG2 Attagene TRANS M32 internal marker reporter. The procedure, abridged: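 After 24 h dosing of transfected HepG2 cells, total RNA was reverse-transcribed, reporter sequences PCR-amplified, 6-FAM labelled by primer extension and HpaI-digested before capillary electrophoresis. Signal increase over DMSO was fitted.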

The target of experiment [6] is Nuclear receptor subfamily 4 group A member 2 (Homo sapiens) (UniProt P43354). In words: ATG_NURR1_TRANS: Attagene TRANS-FACTORIAL HepG2 Assay for human Nuclear Receptor Related Protein 1 (NURR1) (AID 2282985). Particulars: HepG2 Attagene TRANS reporter, mRNA readout. The procedure, abridged: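 Chimeric NR-Gal4 fusion activity measured in HepG2 after 24 h treatment. Reporter transcripts detected by RT-PCR and capillary electrophoresis fluorescence; positive-direction curve fitting against DMSO.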

Experiment [7] deals with Transcriptional activator Myb (Homo sapiens) (UniProt P10242). In words: ATG_Myb_CIS: Attagene CIS-FACTORIAL HepG2 Assay for human Myeloblastosis (Myb) Proto-Oncogene Transcription Factor (AID 2282986; active = hit-call score of the fitted dose curve at least 0.9, where 1 is the maximum; inactive = score below 0.9). As to conditions: HepG2 Attagene CIS-FACTORIAL Myb reporter transcription; actives raise or lower the signal. The procedure, abridged: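 HepG2, transient MRTU transfection (cis-element promoters, endogenous TF activity), 24 h compound exposure. Readout: reporter mRNA via RT-PCR, 6-FAM labeling, HpaI digest, capillary electrophoresis. Gain/loss fit vs DMSO.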

The target of experiment [8] is Nuclear respiratory factor 1 (Homo sapiens) (UniProt Q16656). Description: ATG_NRF1_CIS: Attagene CIS-FACTORIAL HepG2 Assay for human Nuclear Respiratory Factor 1 (NRF1) Orphan Gene (AID 2282987; active = hit-call score of the fitted dose curve at least 0.9, where 1 is the maximum; inactive = score below 0.9). Particulars: HepG2 NRF1 cis-element reporter, Attagene multiplex; actives raise or lower the signal. The procedure, abridged: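 Endogenous NRF1-driven reporter transcription measured in transiently transfected human HepG2 liver cells. Readout: reporter mRNA by RT-PCR and capillary electrophoresis with fluorescence detection, 24 h post-dosing. Gain or loss of signal fitted relative to DMSO baseline.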

For experiment [9], the target named is Oxysterols receptor LXR-beta (Homo sapiens) (UniProt P55055). In words: ATG_LXRb_TRANS: Attagene TRANS-FACTORIAL HepG2 Assay for human Liver X Receptor beta (LXRb) (AID 2282981). As to conditions: HepG2 Attagene TRANS GAL4-LXRb reporter, mRNA. The procedure, abridged:
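Measures induction of a Gal4-driven reporter transcript in HepG2 cells expressing an exogenous LXRb-Gal4 fusion. Cells are exposed to compound for 24 h before RNA isolation and RT-PCR with capillary electrophoresis detection.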

Experiment [10] deals with Hepatocyte nuclear factor 4-alpha (Homo sapiens) (UniProt P41235). Description: ATG_HNF4a_TRANS: Attagene TRANS-FACTORIAL HepG2 Assay for human Hepatocyte Nuclear Factor 4 alpha (HNF4a) (AID 2282982). As to conditions: HepG2 HNF4a transactivation reporter, mRNA readout. The procedure, abridged: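 In this trans-factorial format, a chimeric HNF4a-GAL4 fusion drives a GAL4-UAS reporter in transfected HepG2 liver cells. After 24 h treatment, reporter mRNA induction is measured by RT-PCR with capillary electrophoresis, relative to DMSO.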

Records with an inconclusive call do not appear. Activity calls are given as the source filed them. The calls were made as follows, unless noted: active = hit-call score of the fitted dose curve at least 0.9, where 1 is the maximum; inconclusive = response in the unintended direction; inactive = score below 0.9.

Glucocorticoid receptor (Homo sapiens), sequence (P04150 whole entry, looked up, the tested form may be a part): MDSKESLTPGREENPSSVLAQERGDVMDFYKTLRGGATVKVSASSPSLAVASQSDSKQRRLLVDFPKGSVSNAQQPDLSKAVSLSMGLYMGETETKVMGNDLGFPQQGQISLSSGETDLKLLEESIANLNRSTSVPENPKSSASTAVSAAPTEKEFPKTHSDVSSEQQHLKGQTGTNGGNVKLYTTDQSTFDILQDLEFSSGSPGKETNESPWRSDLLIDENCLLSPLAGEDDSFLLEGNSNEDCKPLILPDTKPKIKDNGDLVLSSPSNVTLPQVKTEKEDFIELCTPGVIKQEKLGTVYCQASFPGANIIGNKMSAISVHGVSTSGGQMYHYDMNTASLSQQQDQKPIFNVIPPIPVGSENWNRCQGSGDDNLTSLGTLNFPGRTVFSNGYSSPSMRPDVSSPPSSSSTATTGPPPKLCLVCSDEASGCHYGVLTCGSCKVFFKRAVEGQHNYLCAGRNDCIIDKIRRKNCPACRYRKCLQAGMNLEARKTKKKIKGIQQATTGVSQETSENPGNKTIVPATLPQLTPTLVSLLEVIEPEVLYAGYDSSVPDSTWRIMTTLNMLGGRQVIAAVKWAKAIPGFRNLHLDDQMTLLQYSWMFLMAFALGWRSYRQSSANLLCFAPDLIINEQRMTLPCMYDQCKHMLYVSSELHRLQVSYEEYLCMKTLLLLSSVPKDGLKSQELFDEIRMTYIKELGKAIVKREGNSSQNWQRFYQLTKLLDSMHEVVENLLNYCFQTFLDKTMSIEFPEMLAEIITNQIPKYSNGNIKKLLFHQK
Transcriptional activator Myb (Homo sapiens), sequence (P10242 whole entry, looked up): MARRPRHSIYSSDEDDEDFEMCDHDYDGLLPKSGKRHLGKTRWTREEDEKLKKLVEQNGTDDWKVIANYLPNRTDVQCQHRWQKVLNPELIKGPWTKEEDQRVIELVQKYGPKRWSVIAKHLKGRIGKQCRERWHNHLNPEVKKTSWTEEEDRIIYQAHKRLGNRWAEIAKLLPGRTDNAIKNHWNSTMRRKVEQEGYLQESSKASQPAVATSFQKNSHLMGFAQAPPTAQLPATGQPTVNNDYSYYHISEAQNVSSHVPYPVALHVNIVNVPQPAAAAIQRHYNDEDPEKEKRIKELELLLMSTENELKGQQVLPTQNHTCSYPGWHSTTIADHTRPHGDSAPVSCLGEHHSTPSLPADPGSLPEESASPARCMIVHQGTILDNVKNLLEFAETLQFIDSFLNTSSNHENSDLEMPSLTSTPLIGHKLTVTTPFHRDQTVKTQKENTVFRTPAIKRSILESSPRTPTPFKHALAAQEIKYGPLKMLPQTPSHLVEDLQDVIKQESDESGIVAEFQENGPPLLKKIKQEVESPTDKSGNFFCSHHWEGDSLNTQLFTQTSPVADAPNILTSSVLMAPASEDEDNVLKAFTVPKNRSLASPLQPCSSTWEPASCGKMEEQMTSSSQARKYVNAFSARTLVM
Bile acid receptor (Homo sapiens), sequence (Q96RI1 whole entry, looked up, the tested form may be a part): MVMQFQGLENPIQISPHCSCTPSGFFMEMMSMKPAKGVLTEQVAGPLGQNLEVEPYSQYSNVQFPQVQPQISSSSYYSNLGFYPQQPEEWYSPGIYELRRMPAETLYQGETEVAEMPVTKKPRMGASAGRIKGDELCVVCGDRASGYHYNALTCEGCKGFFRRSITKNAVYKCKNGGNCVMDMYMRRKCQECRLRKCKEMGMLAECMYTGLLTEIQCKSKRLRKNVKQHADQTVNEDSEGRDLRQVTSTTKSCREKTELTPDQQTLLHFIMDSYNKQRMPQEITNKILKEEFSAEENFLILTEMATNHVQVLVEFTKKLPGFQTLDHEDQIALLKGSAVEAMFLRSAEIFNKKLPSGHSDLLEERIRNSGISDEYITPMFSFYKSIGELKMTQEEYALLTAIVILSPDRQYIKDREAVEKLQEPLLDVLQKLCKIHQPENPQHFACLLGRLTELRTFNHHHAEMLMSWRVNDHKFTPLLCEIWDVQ
Hepatocyte nuclear factor 4-alpha (Homo sapiens), sequence (P41235 whole entry, looked up, the tested form may be a part): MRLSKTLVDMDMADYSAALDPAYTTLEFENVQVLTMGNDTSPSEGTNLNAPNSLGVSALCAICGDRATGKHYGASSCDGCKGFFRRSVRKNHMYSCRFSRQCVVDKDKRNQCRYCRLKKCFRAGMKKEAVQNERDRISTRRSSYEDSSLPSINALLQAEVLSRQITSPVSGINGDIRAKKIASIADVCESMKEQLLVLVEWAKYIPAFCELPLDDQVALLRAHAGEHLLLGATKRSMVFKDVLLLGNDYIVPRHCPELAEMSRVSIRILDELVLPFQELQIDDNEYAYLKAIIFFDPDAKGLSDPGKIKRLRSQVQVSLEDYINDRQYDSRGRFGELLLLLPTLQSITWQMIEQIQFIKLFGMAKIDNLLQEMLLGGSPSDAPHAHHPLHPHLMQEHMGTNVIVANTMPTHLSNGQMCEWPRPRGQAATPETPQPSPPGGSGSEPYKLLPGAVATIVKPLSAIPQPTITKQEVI
Nuclear receptor subfamily 4 group A member 2 (Homo sapiens), sequence (P43354 whole entry, looked up, the tested form may be a part): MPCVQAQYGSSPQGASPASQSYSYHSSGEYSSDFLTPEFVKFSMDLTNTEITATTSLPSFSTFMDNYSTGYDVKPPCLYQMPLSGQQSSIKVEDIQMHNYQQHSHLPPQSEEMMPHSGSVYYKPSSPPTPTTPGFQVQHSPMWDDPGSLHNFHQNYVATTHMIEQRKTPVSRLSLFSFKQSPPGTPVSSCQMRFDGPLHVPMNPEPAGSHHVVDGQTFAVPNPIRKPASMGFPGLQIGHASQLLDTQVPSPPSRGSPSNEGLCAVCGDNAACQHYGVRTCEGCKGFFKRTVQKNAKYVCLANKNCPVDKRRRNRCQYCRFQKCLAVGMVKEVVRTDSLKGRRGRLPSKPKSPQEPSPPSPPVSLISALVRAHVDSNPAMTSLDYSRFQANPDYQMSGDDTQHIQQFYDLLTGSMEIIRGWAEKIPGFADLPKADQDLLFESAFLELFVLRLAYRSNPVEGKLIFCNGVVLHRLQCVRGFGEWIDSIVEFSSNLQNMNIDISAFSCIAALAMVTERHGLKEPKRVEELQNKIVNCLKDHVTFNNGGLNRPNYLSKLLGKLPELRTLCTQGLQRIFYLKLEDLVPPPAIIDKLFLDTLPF
Oxysterols receptor LXR-beta (Homo sapiens), sequence (P55055 whole entry, looked up, the tested form may be a part): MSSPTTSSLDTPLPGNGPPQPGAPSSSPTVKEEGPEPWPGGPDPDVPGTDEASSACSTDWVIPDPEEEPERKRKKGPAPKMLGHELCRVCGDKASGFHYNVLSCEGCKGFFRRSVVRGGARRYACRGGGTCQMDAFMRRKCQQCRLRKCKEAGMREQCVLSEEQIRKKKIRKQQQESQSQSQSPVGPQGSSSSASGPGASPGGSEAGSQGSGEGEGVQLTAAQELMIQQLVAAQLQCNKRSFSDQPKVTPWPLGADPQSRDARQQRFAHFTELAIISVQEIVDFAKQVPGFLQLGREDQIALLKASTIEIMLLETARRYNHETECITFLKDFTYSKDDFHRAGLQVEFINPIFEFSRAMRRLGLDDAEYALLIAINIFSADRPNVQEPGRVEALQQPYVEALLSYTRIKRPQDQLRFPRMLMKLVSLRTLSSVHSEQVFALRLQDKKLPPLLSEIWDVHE
Nuclear respiratory factor 1 (Homo sapiens), sequence (Q16656 whole entry, looked up): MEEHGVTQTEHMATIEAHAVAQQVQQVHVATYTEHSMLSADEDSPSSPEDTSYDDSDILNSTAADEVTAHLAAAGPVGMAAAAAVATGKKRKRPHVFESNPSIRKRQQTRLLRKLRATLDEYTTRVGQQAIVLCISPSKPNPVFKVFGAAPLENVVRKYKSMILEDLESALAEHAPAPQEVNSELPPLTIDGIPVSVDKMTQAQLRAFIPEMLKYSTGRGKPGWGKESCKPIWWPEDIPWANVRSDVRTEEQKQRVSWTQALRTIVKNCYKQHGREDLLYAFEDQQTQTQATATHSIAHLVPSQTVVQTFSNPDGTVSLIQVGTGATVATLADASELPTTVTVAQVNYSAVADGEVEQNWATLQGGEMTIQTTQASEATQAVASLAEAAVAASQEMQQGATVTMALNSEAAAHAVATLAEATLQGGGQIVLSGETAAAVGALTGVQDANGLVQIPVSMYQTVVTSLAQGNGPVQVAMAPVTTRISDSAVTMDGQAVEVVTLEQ
Oxysterols receptor LXR-alpha (Homo sapiens), sequence (Q13133 whole entry, looked up, the tested form may be a part): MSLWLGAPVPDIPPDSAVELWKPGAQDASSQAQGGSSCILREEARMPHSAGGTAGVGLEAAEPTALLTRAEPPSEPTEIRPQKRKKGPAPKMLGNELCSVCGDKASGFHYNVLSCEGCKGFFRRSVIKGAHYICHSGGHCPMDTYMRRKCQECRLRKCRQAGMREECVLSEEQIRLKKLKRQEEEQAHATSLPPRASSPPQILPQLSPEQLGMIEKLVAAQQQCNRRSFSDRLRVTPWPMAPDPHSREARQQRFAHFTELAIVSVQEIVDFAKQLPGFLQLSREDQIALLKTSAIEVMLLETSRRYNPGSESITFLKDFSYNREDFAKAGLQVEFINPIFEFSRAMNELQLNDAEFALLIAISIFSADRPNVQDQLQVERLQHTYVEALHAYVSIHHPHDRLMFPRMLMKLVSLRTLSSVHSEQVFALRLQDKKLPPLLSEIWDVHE

`Nc1ccc(Oc2ccc(N)c(N)c2)cc1`: the compound was classed as inactive in [1], in experiment [2], in experiment [3], in experiment [4], in experiment [5] and in experiment [6]. In addition, the result in experiment [7] and in experiment [8] was inactive.

In the case of `C[Si](C)(C)O[Si](O)(O)O`, the call in experiment [1], in experiment [2], in experiment [3], in experiment [4], in experiment [6] and in experiment [7] was inactive. In addition, the compound was classed as inactive in [8].

With `CC(C)(C)C1CCCCC1=O` (centres undefined), the compound was classed as inactive in [1], in experiment [3], in experiment [9], in experiment [10], in experiment [4] and in [5]. The compound was called inactive in experiment [7] and in experiment [8].

For the compound `CCOc1nc(F)cc2nc(S(=O)(=O)Nc3c(Cl)cccc3C(=O)OC)nn12`, the result in [1], in experiment [2], in experiment [9], in [10], in experiment [4] and in [7] was inactive. For the same compound, in experiment [8], the compound was called inactive.

Usually AC50 stands for the midpoint of the concentration-response curve, whichever way the signal moves. On to `C#CC1(O)CC[C@H]2[C@@H]3CCC4=CCCC[C@@H]4[C@H]3CC[C@@]21C` (some centres undefined), for which the call in [1], in [2], in experiment [10], in experiment [5] and in [8] was inactive. In addition, the half-maximal activity concentration (AC50) in [3] was 1.46 µM (active); in [9], 1.81 µM (active).

Regarding `CCCCCCOC(=O)C(C)CC` (centres undefined), the outcome in experiment [1], in experiment [2], in experiment [3], in experiment [10], in experiment [5] and in experiment [7] was inactive. Besides, the result in [8] was inactive.

On to `Cc1cccc(N(C)C(=S)Oc2ccc3ccccc3c2)c1`, for which the result in experiment [1], in experiment [2], in experiment [3], in [10], in experiment [4] and in experiment [5] was inactive. Further, the compound was called inactive in [7] and in experiment [8]. In addition, the AC50 in experiment [6] is 44.1 µM (active).

As for `O=c1cc(-c2ccccc2)oc2ccccc12`, the compound was classed as inactive in [1], in [3], in experiment [9], in [10], in [4] and in experiment [6]. For the same compound, the outcome in experiment [7] was inactive.

With `CC1OC1C1CCC2(C)OC2C1` (centres undefined), the compound was called inactive in [1], in [3], in [9], in experiment [10], in experiment [5] and in experiment [6]. Besides, the compound was called inactive in experiment [7] and in [8].

`COc1ccc(-c2coc3cc(O)ccc3c2=O)cc1`: the result in experiment [1], in [3], in experiment [9], in experiment [10], in experiment [4] and in experiment [5] was inactive. Besides, the outcome in experiment [6], in experiment [7] and in experiment [8] was inactive.

Regarding `C=C[Si](C)(C)O[Si](C)(C)C=C`, the result in [1], in experiment [3], in experiment [9], in experiment [10], in [4] and in experiment [5] was inactive. Moreover, the call in experiment [6], in [7] and in [8] was inactive.

Turning to `C=C[C@](C)(O)CC[C@@H]1[C@@]2(C)CCCC(C)(C)[C@@H]2CC[C@@]1(C)O`, the call in experiment [1], in experiment [2], in experiment [3], in experiment [4], in [5] and in experiment [6] was inactive. Also, the outcome in experiment [7] and in experiment [8] was inactive.

Turning to `Cc1cnc(NC(=O)C2=C(O)c3ccccc3S(=O)(=O)N2C)s1`, the compound was called inactive in experiment [1], in [2], in experiment [3], in experiment [4], in [5] and in experiment [6]. Besides, the outcome in experiment [7] and in [8] was inactive.

As for `CC(=O)NS(=O)(=O)c1ccc(N)cc1`, the outcome in [1], in experiment [3], in experiment [9], in experiment [10] and in [7] was inactive.

For the compound `CCOC(=O)Cc1cccc2ccccc12`, the result in [1], in experiment [3], in experiment [9], in experiment [5] and in [7] was inactive.

Regarding `COc1ccc2nc(N)sc2c1`, the outcome in experiment [1], in [3], in experiment [10], in experiment [4], in experiment [5] and in [6] was inactive. Also, the result in [7] and in [8] was inactive.

In the case of `CC(=O)[C@@]1(O)CC[C@H]2[C@@H]3C[C@H](C)C4=CC(=O)C=C[C@]4(C)[C@@]3(F)[C@@H](O)C[C@@]21C`, the AC50 in experiment [1] is 0.221 µM (active). The compound was classed as inactive in [3], in experiment [9], in experiment [7] and in experiment [8].

With `CC=CC(=O)N(CC)c1ccccc1C`, the call in experiment [1], in experiment [3], in experiment [9], in experiment [10], in experiment [5] and in experiment [8] was inactive.

As for `COc1cc(NC(=O)CC(C)=O)c(OC)cc1Cl`, the compound was called inactive in [1], in [3], in [9], in experiment [6], in experiment [7] and in experiment [8].

As for `CCCCCCCC[N+](C)(CCCCCCCC)CCCCCCCC`, the call in [1], in [3], in experiment [10], in [5] and in experiment [7] was inactive.

Turning to `CN(C)CCCN(C)C`, the result in experiment [1], in [3], in [9], in experiment [4], in experiment [7] and in experiment [8] was inactive.

As to `CCCCCCCC/C=C\CCCCCCCC(=O)O`, the compound was called inactive in [1], in experiment [3], in experiment [9], in experiment [4], in experiment [5] and in experiment [6]. Moreover, the call in [7] and in experiment [8] was inactive.

With `CCCCNc1ccc(NCCCC)c2c1C(=O)c1ccccc1C2=O`, the result in [1], in experiment [3], in experiment [10], in experiment [4], in experiment [5] and in [6] was inactive. The result in [7] was inactive.

Consider `CC(=O)[C@H]1[C@H](C#N)C[C@H]2[C@@H]3CC=C4C[C@@H](O)CC[C@]4(C)[C@H]3CC[C@@]21C`, for which the result in [1], in [3], in [9], in experiment [4], in experiment [6] and in experiment [7] was inactive. Also, the outcome in experiment [8] was inactive.

In the case of `O=C1CCCN1CCO`, the compound was classed as inactive in [1], in [3], in experiment [9], in [6], in experiment [7] and in [8].

For `O=C1CCCCCCCCCCCCCCCO1`, the call in experiment [1], in experiment [3], in experiment [9], in experiment [4], in experiment [5] and in experiment [6] was inactive. Moreover, the compound was called inactive in experiment [7] and in [8].

As for `CC(=O)OCCC1CCCCC1`, the compound was classed as inactive in experiment [1], in experiment [3], in [9], in experiment [4], in experiment [7] and in experiment [8].

Turning to `CC(=O)OCC(=O)[C@@]12N=C(C)O[C@@H]1C[C@H]1[C@@H]3CCC4=CC(=O)C=C[C@]4(C)[C@H]3[C@@H](O)C[C@@]12C`, the concentration at half-maximal activity (AC50) in experiment [1] was 0.0827 µM (active); in [6], 17.1 µM (active). Moreover, the compound was called inactive in experiment [3], in experiment [9], in [5], in experiment [7] and in [8].

On to `C=CC(C)(CCC=C(C)C)OC(=O)CC(C)C` (centres undefined), for which the call in experiment [1], in [3], in [9], in [5], in experiment [6] and in experiment [7] was inactive. The compound was classed as inactive in experiment [8].
